According to PubChem BioAssay (NCI):
The panel holds about 83,000 compounds, 20% with a hit somewhere; the sample as a whole holds those more often.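 Testing used 96-well plates and a 48-hour single-concentration exposure. Example: -40 means 40% of the starting cells died.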 The source made the active and inactive calls.

Tested on: NCI-H226 lung
Test: NCI-60 one-dose screen, 48 h (100 = growth as untreated, 0 = no growth, -100 = all killed)
Details: 10 µM unless noted
Description: Growth inhibition of the NCI-H226 human Non-Small Cell Lung tumor cell line is measured as a screen for anti-cancer activity. Cells are grown in 96 well plates and exposed to the test compound for 48 hours. Compounds are tested at a single concentration, which is 10^-5 M for most compounds. The reported endpoint is percent growth (GI% or GIPRCNT), where numbers from 0 - 100% represent growth inhibition, and numbers from -100% - 0 represent cell death. For example, a value of 40 represents 60% growth inhibition. A value of 0 means no net growth occurred over the course of the experiment. A value of -40 indicates 40% of cells at the beginning of the experiment died by the end of the experiment. A value of -100 means all cells are dead at the end of the experiment.
NCI-60 Human Tumor Cell Lines Screen was performed using the standard one-dose NCI protocol, which is described in more detail at https://dtp.cancer.gov/discovery_development/nci-60/default.htm.
Compounds with GIPRCNT values below 10 were considered active. Activity score was based on GIPRCNT using the following formula: […]
Score is 0 for GIPRCNT values of 100 or above, 50 for GIPRCNT values of 0, and 100 for GIPRCNT values of -100.

Row | SMILES | growth
1 | COc1ccc(-c2cn(-c3ccccc3)c(-c3ccccc3)n2)cc1OC | 62.4% (inactive)
2 | CC12CCCCC1C(C(N)=O)C(=O)O2 (stereo not given) | 118% (inactive)
3 | N#CCCN(CCO)c1ccccc1 | 94.6% (inactive)
4 | Cc1ccc(C(C)C)cc1NC(=O)Nc1ccc([N+](=O)[O-])cc1 | 27.3% (inactive)
5 | O=C1Nc2ccccc2C12Nc1cc(Cl)ccc1S2 (stereo not given) | 90.8% (inactive)
6 | CCOC(Cc1c(N)[nH]c(=S)[nH]c1=O)OCC | 96.8% (inactive)
7 | O=C(c1ccccc1)c1ccco1 | 106% (inactive)
8 | CCCCCCOc1ccc(/C=N/NC(N)=S)cc1 | 66% (inactive)
9 | C[N+]1(CCc2ccccc2)CCC(CCC2CC[N+](C)(CCc3ccccc3)CC2)CC1 (stereo not given) | 92.1% (inactive)
10 | O=C1OCCCCCCCCCC#Cc2ccccc21 | 110% (inactive)
11 | CCN(CC)c1ccc(C(O)C2=CC(=O)c3ccccc3C2=O)cc1 (stereo not given) | 37.5% (inactive)
12 | O=C1/C(=C/c2ccc([N+](=O)[O-])s2)Oc2ccc(Br)cc21 | -57% (active)
13 | Cc1ccc(NC(=O)COC(=O)c2ccc(S(=O)(=O)N3CCCCCC3)cc2)cc1 | 90.8% (inactive)
14 | CC(NC(=O)C(C)Oc1ccc(Cl)cc1Cl)C(=O)O (stereo not given) | 92.9% (inactive)
15 | Cc1cc(C(=O)O)c(C)cc1C(=O)O | 101% (inactive)
16 | C=C(C)[C@H]1CC/C(C)=C/CC[C@]2(C)O[C@H]2CC/C(C=O)=C\C1O (stereo not given in full) | 106% (inactive)
17 | CC1(C)OC(=O)C(=Cc2ccccc2Br)C(=O)O1 | 96.9% (inactive)
18 | c1csc([C@@H]2C[C@@H]3Cc4ccc5ccccc5c4N2O3)c1 | 108% (inactive)
19 | CC(=O)Oc1ccc(C2OC(c3ccc4ccccc4c3OC(C)=O)=NN2C(C)=O)c(OC(C)=O)c1 (stereo not given) | 15.7% (inactive)
20 | CCC(C)CC(C)C(=O)c1c(O)ccn(OC)c1=O (stereo not given) | 84.2% (inactive)

Row | SMILES | growth
21 | NC(N)=NC(N)=NCCCc1ccccc1 | 63.4% [100 µM] (inactive)
22 | COc1cc(/C=C/C(=O)Nc2cccnc2Nc2cc(OC)c(OC)c(OC)c2)cc(OC)c1OC | 93.1% (inactive)
23 | CCOc1cc(C(C)(C)C)ccc1C1=N[C@H](c2ccc(Cl)cc2)[C@H](c2ccc(Cl)cc2)N1C(=O)N1CCN(CC#Cc2cccc3c2CN([C@@H]2CCC(=O)NC2=O)C3=O)CC1 | -17.3% (active)
24 | CCOC(=O)/C=C(/C)Sc1cc(O)c2ccccc2c1O | 89.4% (inactive)
25 | O=C(Nc1ncc([N+](=O)[O-])s1)c1cccc([N+](=O)[O-])c1 | 29.3% (inactive)
26 | CCC(CC)NCCCCCNc1cc(OC)cc2cccnc12 | 96.6% (inactive)
27 | COc1cc2c(c(OC)c1OC)CCc1cnoc1-2 | 102% (inactive)
28 | c1cnc2ccc3ncccc3c2c1 | 105% (inactive)
29 | CN(C)c1ccc(/C=C(\C#N)c2nc3ccccc3c(=O)[nH]2)cc1 | 74.1% (inactive)
30 | COc1ccc(-c2nc3sccn3c2-c2ccnc(S(C)(=O)=O)n2)cc1 | 90.4% (inactive)
31 | O=[N+]([O-])c1cnc(Sc2ccncn2)c([N+](=O)[O-])c1 | 99.6% (inactive)
32 | CC(CCC(=O)O)(NC(=O)c1ccc([N+](=O)[O-])cc1)C(=O)O (stereo not given) | 111% (inactive)
33 | c1coc([C@@H]2C[C@@H]3Cc4ccc5ccccc5c4N2O3)c1 | 107% (inactive)
34 | CC[C@H](C)C(=O)O[C@H]1C[C@@H](C)C=C2C=C[C@H](C)[C@H](CC[C@@H]3C[C@@H](O)CC(=O)O3)[C@H]21 | 95.5% (inactive)
35 | CCCCCCC(C)(O)c1ccccc1 (stereo not given) | 106% (inactive)
36 | C=C(C[C@](O)(C(=O)/C=C/c1ccc(Cl)cc1)C(=O)OC)c1ccccc1 | 89.7% (inactive)
37 | Cc1cc2c(C#N)n3c(c2cc1C)C(=O)C(c1ccccc1)Oc1ccccc1-3 (stereo not given) | 34.6% (inactive)
38 | C/C(=N/N=C(N)N)c1ccc(Cl)cc1 | 96% (inactive)
39 | O=C1C2C3C=CC(O3)C2C(=O)N1Nc1ccccc1 (stereo not given) | 109% (inactive)
40 | COc1c(C)c2c(c(O)c1C/C=C(\C)CCC(=O)OCCN1CCOCC1)C(=O)OC2 | 50.2% (inactive)
